Bioassay records as filed in PubChem BioAssay.
Only some compounds are listed: those with a hit (about 19% of all), similar ones and a draw of the others.
TDP1 cell CPT: DT40-hTDP1 cell growth loss with CPT. chicken DT40 Tdp1-/-;hTDP1 cells + 20 nM CPT, ATP luminescence, 48 h. Potency, µM (top dose mostly 46.2 µM), actives largely listed as inhibitors. 12% of 420,000 active; further: nearly all actives have a fitted effect of over 55% in size
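Cell growth measured by CellTiter-Glo luminescence after a minimum 48 h, 37 C compound exposure with 20 nM CPT in Tdp1-knockout DT40 cells stably expressing hTDP1, seeded 400/well; qHTS titration format.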
HepG2 viability: kills HepG2 cells in TGF-b inhibitor counter-screen | HepG2 CAGA-GFP viability, ATP luminescence, 18 h | AID 588856 | Potency, µM (top dose mostly 46.1 µM), hits mostly cytotoxic | 0.76% of 410,000 active
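HepG2 CAGA-GFP cells (1000/well, DMEM with 1% FBS) received compound, then TGF-beta at 500 pg/mL final, and were incubated 18 hours at 37 degrees C. Viability was read by CellTiter-Glo luminescence. Media-only wells were set as complete cell-killing and DMSO as no toxicity.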
TDP1 cell noCPT: qHTS for Inhibitors of human tyrosyl-DNA phosphodiesterase 1 (TDP1): qHTS in cells in absence of CPT. DT40 Tdp1-/- hTDP1 cells, no CPT, ATP luminescence, 48 h. Potency, µM (top dose mostly 46.2 µM), usual class: inhibitors. 15% of 420,000 active; further: nearly all actives have a fitted effect of over 55% in size
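Growth of hTDP1-complemented DT40 Tdp1-knockout cells is measured by ATP luminescence after at least 48 hr compound exposure at 37 °C, with DMSO substituting for the 20 nM CPT used in the parallel screen.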
S-ASM inh: inhibitors of human secretory acid sphingomyelinase; P17405; placental ASM, HMU-PC fluorogenic substrate, 60 min; Potency, µM (doses to about 57.5 µM), usual class: inhibitors; 0.006% of 340,000 active; AID 504937
Target sequence (P17405 47-631 limits assumed): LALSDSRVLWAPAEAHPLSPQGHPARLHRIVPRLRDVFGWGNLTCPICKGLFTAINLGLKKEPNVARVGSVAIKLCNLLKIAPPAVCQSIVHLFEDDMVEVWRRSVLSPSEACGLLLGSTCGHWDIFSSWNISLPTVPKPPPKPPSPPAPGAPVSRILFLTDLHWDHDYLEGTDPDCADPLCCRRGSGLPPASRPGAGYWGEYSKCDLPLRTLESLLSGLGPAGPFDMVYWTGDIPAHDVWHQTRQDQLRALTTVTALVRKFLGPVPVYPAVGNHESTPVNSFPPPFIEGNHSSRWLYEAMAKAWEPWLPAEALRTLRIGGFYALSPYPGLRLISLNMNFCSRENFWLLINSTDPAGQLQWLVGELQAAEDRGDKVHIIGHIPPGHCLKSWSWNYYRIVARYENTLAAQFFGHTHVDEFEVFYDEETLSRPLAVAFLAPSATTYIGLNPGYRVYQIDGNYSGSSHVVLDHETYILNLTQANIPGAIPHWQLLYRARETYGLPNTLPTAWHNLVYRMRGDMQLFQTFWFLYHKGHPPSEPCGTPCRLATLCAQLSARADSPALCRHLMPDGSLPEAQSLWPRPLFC
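qHTS format. ASM enzyme prepared from human placenta hydrolyses the fluorogenic substrate HMU-PC0 (9 uM final) over 60 min at 37 °C after a 10 min compound preincubation.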
IL1B secr inh: inflammasome signaling inhibition, IL-1 beta readout. 4.7% of 360,000 active. THP-1 LPS/ATP IL-1B secretion, AlphaLISA, 16 h; hits give low values. activity change, % at 57.5 µM; in the data active means activity change below about -50%; inconclusive means mostly about -30% to -49%
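THP-1 cells pretreated 1 hr with compounds (up to 57.5 uM final), then stimulated with LPS (250 ng/mL final) plus ATP (1.25 mM final); secreted IL-1B measured by AlphaLISA after 16 hr, decreased signal indicating inhibition.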
TGFb inhibitor: inhibitors of TGF-b signaling. HepG2 CAGA-GFP TGF-b/SMAD3 reporter, GFP fluorescence, 18 h; TGF-beta stimulated, 500 pg/mL final. Potency, µM (series often up to 46.1 µM), actives largely listed as inhibitors. 1.2% of 410,000 active. AID 588855; further: nearly all actives have a fitted effect of over 65% in size
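HEPG2 CAGA-GFP cells (1000/well, DMEM with 1% FBS) were pre-incubated 2 h at 37 degrees C, given compound by pin tool, then stimulated with TGF-beta at 500 pg/mL final for 18 h before per-cell GFP fluorescence imaging.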
Large screens that a line does not name were inactive. Unless noted, the call rests on the fitted dose curve; in most records, active means well fitted curve in the direction sought with a large enough effect; inconclusive means small, poorly fitted or top-dose-only effect, or another doubt; inactive means no such curve, though single readings can be large; an effect the other way counts as inactive or inconclusive.

O=C(CCNC(=O)N1CC(=O)Nc2ccccc21)Nc1ccc(Br)cc1F	none
O=C(CSc1nc(-c2cccs2)cc(C(F)(F)F)n1)NCc1ccccc1	TDP1 cell CPT inconclusive, TDP1 cell noCPT 23µM
CCN(CC)S(=O)(=O)c1ccc2c(c1)c(=O)c(C(=O)N1CCN(c3cc(Cl)ccc3C)CC1)cn2C	TDP1 cell CPT 16.4µM, TDP1 cell noCPT inconclusive (no result: S-ASM inh, IL1B secr inh)
CC(C)NC(=O)c1cn([C@H]2CC[C@@H](NC(=O)/C=C/c3cccs3)CC2)nn1	TDP1 cell CPT inconclusive (no result: HepG2 viability, S-ASM inh, IL1B secr inh, TGFb inhibitor)
Cc1cccc(OCC(=O)N2CCN(c3nnc(-c4ccccc4)c4ccccc34)CC2)c1	TDP1 cell CPT inconclusive, TDP1 cell noCPT 18µM, TGFb inhibitor inconclusive
COc1ccc([C@H]2CC(=O)C=C(c3cc(C)ccc3OC)C2)cc1	TDP1 cell CPT 4.1µM, TDP1 cell noCPT 6.5µM
CCOC(=O)c1c(C)n(C)c2ccc(OCC(O)CNC(CC)CO)cc12 (stereo unspecified)	IL1B secr inh inconclusive
COc1ccc(OC)c(CCNC(=O)C2CCN(c3nnc(-n4cccc4)s3)CC2)c1	TDP1 cell CPT inconclusive, TDP1 cell noCPT inconclusive
O=[N+]([O-])c1ccc(C=Nc2cccc3ccccc23)s1	TDP1 cell CPT 20.6µM, HepG2 viability 25.1µM, TDP1 cell noCPT 20.6µM, IL1B secr inh -96.9, TGFb inhibitor 15.8µM
COc1ccc(NC(=O)N2CCc3c(sc4c3CCCC4)C2c2ccc(F)cc2)cc1 (stereo unspecified)	TDP1 cell CPT inconclusive, TDP1 cell noCPT 21µM, TGFb inhibitor inconclusive (no result: S-ASM inh, IL1B secr inh)
CCCCn1cc(S(=O)(=O)c2ccc(OC)cc2)c(=O)c2cc(F)c(F)cc21	TDP1 cell CPT 18µM, TDP1 cell noCPT inconclusive (no result: S-ASM inh, IL1B secr inh)
COc1cc(/C=C/C(=O)Nc2ccc(N3CCCCC3)c(S(=O)(=O)Nc3ccccc3Cl)c2)cc(OC)c1OC	TDP1 cell CPT inconclusive, TDP1 cell noCPT 2.59µM
Cc1ccc(-n2c(SCC(=O)N3CC(=O)Nc4ccccc43)nc3ccccc3c2=O)cc1C	TDP1 cell CPT inconclusive
CCc1ccc(CNc2nc3nc(C)c(Cc4ccccc4)c(=O)n3[nH]2)cc1	TDP1 cell CPT inconclusive, TDP1 cell noCPT inconclusive (no result: S-ASM inh, IL1B secr inh)
CCSc1nnc(NC(=O)[C@@H](NC(=O)c2ccccc2F)C(C)C)s1	none
Cn1c(=O)c2c(SCC(=O)NCCc3ccccc3)nc(C3CC3)nc2n(C)c1=O	none
COc1ccc([C@H]2CC(=O)C=C(c3cccc(OC(F)(F)F)c3)C2)cc1	TDP1 cell CPT 23µM, TDP1 cell noCPT inconclusive
O=C(CCn1c(=O)oc2ccccc21)Nc1cccc(Br)c1	none
Cc1ccc(Oc2ccc(S(=O)(=O)N3CCOCC3)cc2C(N)=O)cc1C	TDP1 cell CPT inconclusive, TDP1 cell noCPT inconclusive
Cn1c(=O)cc2c3c(c(N4CCCCC4)ccc31)C(=O)c1ccccc1-2	TDP1 cell CPT inconclusive, TDP1 cell noCPT 10µM
Cc1cccnc1NC(=O)C1CCCN1S(=O)(=O)c1ccc(Cl)cc1 (stereo unspecified)	none
CCCOc1ccccc1C(=O)N1CCCCC1CCN1CCCCC1 (stereo unspecified)	none (no result: S-ASM inh, IL1B secr inh)
COc1ccccc1OCCn1c(NC(=O)c2ccccc2Cl)nc2ccccc21	TDP1 cell CPT 23µM, TDP1 cell noCPT 16µM (no result: S-ASM inh, IL1B secr inh)
CC(=NO)c1ccc2c(c1)C(=NO)c1ccccc1-2	TDP1 cell CPT 16µM, TDP1 cell noCPT 21µM
Cc1ccc(-c2nn(C)c(=O)c3ccccc23)cc1CNC(=O)CN1CCOCC1	TDP1 cell CPT inconclusive, TDP1 cell noCPT inconclusive
Cc1ncoc1C(=O)Nc1ncc([N+](=O)[O-])s1	TDP1 cell CPT inconclusive, TDP1 cell noCPT inconclusive
O=[N+]([O-])c1cc(S(=O)(=O)Nc2ccccc2)ccc1N1CCN(c2ccc(O)cc2)CC1	TDP1 cell CPT inconclusive, TDP1 cell noCPT inconclusive, TGFb inhibitor inconclusive
CCCCSCCCNC(=O)C1CCC(CNS(=O)(=O)c2ccccc2)CC1 (stereo unspecified)	TDP1 cell CPT 16µM, TDP1 cell noCPT inconclusive
O=C(Nc1cccc(Oc2ccccc2)c1)C1Cc2c(-c3cccc(F)c3)ccnc2O1 (stereo unspecified)	TDP1 cell CPT inconclusive, TDP1 cell noCPT inconclusive, IL1B secr inh inconclusive (no result: S-ASM inh)
CC1CC1c1ccc(/C=C(\C#N)C(=O)Nc2ccccc2Cl)o1 (stereo unspecified)	TDP1 cell noCPT inconclusive
CCOc1ccc2[nH]c(=O)c(C(c3nnnn3Cc3ccco3)N3CCC(C)CC3)cc2c1 (stereo unspecified)	TDP1 cell noCPT 25.9µM
O=C(NCc1nnnn1-c1ccc(F)c(F)c1)c1ccc2c(c1)OCO2	none
CCOC(=O)C1CCC(CN(Cc2c(Cl)cccc2Cl)S(=O)(=O)c2ccc(F)c(C)c2)CC1 (stereo unspecified)	TDP1 cell CPT inconclusive, TDP1 cell noCPT inconclusive (no result: S-ASM inh, IL1B secr inh)
O=C(NCc1ccncc1)[C@@H]1CCCN1C(=O)[C@@H]1CCCN1	none (no result: HepG2 viability, S-ASM inh, TGFb inhibitor)
N#C/C(=C(/O)c1ccc(C(=O)c2ccccc2)cc1)c1nc2ccccc2[nH]1	none
Brc1cccc(-c2cnn3c(-c4ccccc4)cc(-c4ccccc4)nc23)c1	none (no result: S-ASM inh, IL1B secr inh)
Cc1ccc2nc(Cl)c3cc(C(=O)N4CCCCC4C)sc3c2c1 (stereo unspecified)	TDP1 cell CPT inconclusive, TDP1 cell noCPT 23.1µM (no result: S-ASM inh, IL1B secr inh)
N#CC1=C(N)C(C#N)(C#N)[C@H](c2c(F)cccc2F)[C@H]2CC3(CC=C12)OCCO3	TDP1 cell CPT inconclusive, TDP1 cell noCPT 16µM
CCC(C)c1ccccc1N=Cc1ccc2c(c1)OCO2 (stereo unspecified)	TDP1 cell CPT inconclusive, TDP1 cell noCPT inconclusive
NC(CO)C(=O)NNCc1ccc(O)c(O)c1O (stereo unspecified)	TDP1 cell CPT 3.7µM, TDP1 cell noCPT 4.6µM
COc1ccccc1NC(=O)CC1SC(=N)N(c2ccccc2)C1=O (stereo unspecified)	TDP1 cell noCPT inconclusive
N#CC1=C(N)C(C#N)(C#N)C2(CCC3(CC2)OCCO3)C2CC3(CC=C12)OCCO3 (stereo unspecified)	none
COc1cccc(C(C)NC(=O)Nc2cccc(C(F)(F)F)c2)c1 (stereo unspecified)	TDP1 cell CPT 21µM, TDP1 cell noCPT 10µM, TGFb inhibitor inconclusive
